Measured values from ChEMBL document CHEMBL3988442, “University of Dundee, Small-Polar-MMV Screening Library” (2021).
The whole screen tested about 48,000 compounds, of which about 13,000 (27%) showed an effect of 50% or more. The list shows a part of the results.

Test system: Wolbachia pipientis
Experiment: Anti-Wolbachia Cell-Based Screen
Type: functional
Parameters: scale not given: in the data most compounds retested in dose-response had high values
Conditions: 5 µM

Compared with `c1ccc2sc(N3CCCN(c4ncnc5c4CCNC5)CC3)nc2c1`, `O=C(Nc1c(N2CCCC2)cccc1N1CCCC1)c1cnccn1` is higher in “Percent Effect” value: -7.795% for the first, -1.067% for the second.

Compared with `CC(NCCNS(=O)(=O)c1cccc(Cl)c1)C1CCOCC1` (stereo not given), `Cc1cccc(CN2CCC(NS(C)(=O)=O)CC2)n1` is higher in “Percent Effect” value: -16.43% for the first, -9.608% for the second.

Compared with `CCOc1ccc(C(=O)NCc2ccnc(N3CCCC3)c2)cn1`, `O=C(NCc1ccc(N2CCCC2)nc1)N1CCc2sccc2C1` is higher in “Percent Effect” value: -6.067% for the first, -1.896% for the second.

Compared with `CCCN1CCN(Cc2cccc(OCC(N)=O)c2)[C@H]2CS(=O)(=O)C[C@H]21`, `Cc1cccc(CN2CCC(c3nccn3CC(N)=O)CC2)n1` is lower in “Percent Effect” value: -4.749% for the first, -14.31% for the second.

Compared with `CCOCc1cnc2n1CCN(C(=O)c1cn(C)c3ccccc13)C2C` (stereo not given), `CCc1nc(C)ncc1C(=O)N1CC(C)CN(C)c2ccccc21` (stereo not given) is lower in “Percent Effect” value: 101.9% for the first, -1.529% for the second.

First: O=C(c1ccc(Cl)cn1)N1CCC(COCc2ccccc2)C1 (stereo not given)
Second: c1ccc(CCN2CCCC(c3ccnc4nccn34)C2)cc1 (stereo not given)
The “Percent Effect” value of the first is lower: 7.677% for the first, 130.1% for the second.

First: CC(C)c1noc(CN(CCC2CCCCC2)CC(N)=O)n1
Second: CCc1noc(CN(CCC2CCCCC2)CC(N)=O)n1
The “Percent Effect” value of the first is lower: 116.2% for the first, 163.4% for the second.

First: CC(C(=O)NC1CCCC1)S(=O)(=O)Cc1noc(C(C)(C)C)n1 (stereo not given)
Second: CC(C)(C)c1nc(CN(CCC2CCCCC2)CC(N)=O)no1
The “Percent Effect” value of the first is lower: 6.849% for the first, 228.2% for the second.

Compared with `CCc1noc(CN(CC(=O)N2CCCCC2)c2ccc(C)cc2)n1`, `CCc1nccc(CN2CCCC(CNC(=O)c3occc3C)C2)n1` (stereo not given) is higher in “Percent Effect” value: 0.4396% for the first, 4.372% for the second.

First: C=C(C)CN(CC)Cc1nc(CC)no1
Second: CN(Cc1noc(C(C)(C)C)n1)CC1CCN(CCO)CC1
The “Percent Effect” value of the first is higher: 1.944% for the first, -10.5% for the second.

Compared with `CC(=O)N1CCCCCC1C1CCN(Cc2nc(C(C)C)no2)CC1.Cl` (stereo not given), `CC(C)c1noc(CC[C@@H]2CCCN3CCCC[C@H]23)n1` is higher in “Percent Effect” value: 9.412% for the first, 17.3% for the second.

First: CC(C#N)CSc1ccccc1NCC(=O)NCc1ccccc1 (stereo not given)
Second: CCCN(c1ccccc1C(=O)O)S(=O)(=O)c1cccc2cccnc12
The “Percent Effect” value of the first is higher: 17.5% for the first, -16.07% for the second.

Compared with `CCC1CN(C(=O)c2cc(C(C)=O)c(C)[nH]c2=O)CCN1C(C)C` (stereo not given), `CCOCCn1nc(C)cc1C(=O)N1CC[C@](C)(O)C(C)(C)C1` is higher in “Percent Effect” value: 0.5617% for the first, 2.862% for the second.

First: COCCN1CCN(c2nc(C3CCCC3)nc3c2cnn3C)CC1
Second: CCc1nc(N2CCN(CCOC)CC2)c2cnn(C)c2n1
The “Percent Effect” value of the first is higher: 8.561% for the first, 1.381% for the second.

Going from `CCCc1nc(N2CCC(CCO)CC2)c2cnn(C)c2n1` to `CCCc1nc(N2CCCC(CCOC)C2)c2cnn(C)c2n1` (stereo not given), the “Percent Effect” value rises from -6.253% to 105.9%.

Going from `COCC1CCN(c2nc(C(C)(C)C)nc3c2cnn3C)C1` (stereo not given) to `CCc1nc(N2CCCC(CCCOC)C2)c2cnn(C)c2n1` (stereo not given), the “Percent Effect” value rises from -4.471% to 108.6%.

Going from `Cc1noc([C@H]2C[C@H]3OCC[C@H]3N(Cc3ccc(F)cc3)C2)n1.O=C(O)C(F)(F)F` to `O=C(Nc1cccnc1)[C@H]1CN(Cc2ccccn2)C[C@H]2OCC[C@@H]12.O=C(O)C(F)(F)F.O=C(O)C(F)(F)F`, the “Percent Effect” value falls from 9.305% to -14.96%.

Compared with `CCN(CC)C(=O)Cn1nc(C(C)C)c2cnn(C(C)(C)C)c2c1=O`, `CN(Cc1ncc(C(C)(C)C)o1)CC1CCCN1c1cccnn1` (stereo not given) is higher in “Percent Effect” value: 8.022% for the first, 16.2% for the second.

Compared with `C=C(C)CN(Cc1cccc(O)c1)C1CCC(O)CC1` (stereo not given), `CCN(CCO)C(=O)C1CCC(=O)N(CCc2cccc(F)c2)C1` (stereo not given) is lower in “Percent Effect” value: 3.823% for the first, -9.721% for the second.

First: CCc1nc2c(N3CCC4(CC3)CNC(=O)C4)ncnc2o1
Second: CC(=O)N1CCC(c2n[nH]c3nccnc23)CC1
The “Percent Effect” value of the first is lower: 4.745% for the first, 120.8% for the second.

First: Cn1c(Cn2ccnc2)nnc1C1CCCN(Cc2ccncc2)C1 (stereo not given)
Second: c1cc(CN2CCCC(c3ccnc4nccn34)C2)ccn1 (stereo not given)
The “Percent Effect” value of the first is lower: -0.06506% for the first, 150% for the second.

Compared with `c1cncc(CN2CCC(c3n[nH]c(C4CC4)n3)CC2)c1`, `c1cncc(CN2CCC(c3csc4nccn34)CC2)c1` is higher in “Percent Effect” value: 10.48% for the first, 140.6% for the second.

Compared with `Cc1ncsc1C(=O)NC1CCN(Cc2cccnc2)CC1`, `Clc1cccnc1N1CCC(C2CCN(Cc3cccnc3)CC2)C1` (stereo not given) is lower in “Percent Effect” value: 3.367% for the first, -0.1569% for the second.

First: c1cc(-c2cc(C3CCN(Cc4cncnc4)C3)ccn2)ccn1 (stereo not given)
Second: c1cc(CN2CCC(c3ccnc4nccn34)C2)ccn1 (stereo not given)
The “Percent Effect” value of the first is lower: -7.458% for the first, 128.4% for the second.

Compared with `Cc1cccc(CN2CCC(c3csc4nccn34)CC2)n1.O=CO`, `c1cncc(CN2CCC(c3ccnc4nccn34)C2)c1` (stereo not given) is lower in “Percent Effect” value: 151.3% for the first, 122.6% for the second.

Going from `Fc1ccc(OCc2nnc([C@H]3CCN(Cc4ccncc4)C3)o2)cc1` to `FC(F)(F)c1cc(C2CCCN(Cc3ccncc3)C2)n[nH]1` (stereo not given), the “Percent Effect” value falls from 12.6% to -5.824%.

Compared with `Cc1ccc(C)c(S(=O)(=O)NCCNc2ccc(-n3cccc3)nn2)c1`, `Cc1cc(N(C)Cc2ncc[nH]2)nc(-c2ccccc2)n1` is lower in “Percent Effect” value: 14.81% for the first, 4.008% for the second.

First: C=C(C)CN(CC)S(=O)(=O)c1cccc(F)c1C#N
Second: Cc1ncc(S(=O)(=O)N(CC(C)C)c2cccc(O)c2)s1
The “Percent Effect” value of the first is lower: -7.097% for the first, -3.046% for the second.

First: O=C(Nc1cnccn1)[C@H]1COC[C@H]2CN(c3ncc(F)cn3)C[C@H]21
Second: CC(=O)N1CC(C)CN(C(=O)c2cnccn2)c2ccccc21 (stereo not given)
The “Percent Effect” value of the first is lower: -11.52% for the first, 97.68% for the second.

First: CCN1CCN(C(=O)c2cnc(Cc3c(Cl)cccc3Cl)nc2O)CC1
Second: CCCOc1cccc(NC(=O)NC2CCc3nc(C)nn3C2)c1 (stereo not given)
The “Percent Effect” value of the first is higher: 1.362% for the first, -22.59% for the second.

First: c1ccc(CCN2CCCC(c3noc(C4CC4)n3)C2)cc1 (stereo not given)
Second: CCn1ccnc1CN(C)C1CCCN(CCc2ccccc2)C1 (stereo not given)
The “Percent Effect” value of the first is lower: -7.15% for the first, 17.47% for the second.

Going from `Clc1ccc(CN2CCC(C3CCN(Cc4cccnc4)CC3)C2)cc1` (stereo not given) to `CN(Cc1ccc(-n2cccn2)cc1)C[C@@H]1CCCN2CCCC[C@H]12`, the “Percent Effect” value rises from -5.932% to 18.72%.

First: COCC(=O)N1CCC(c2nccn2CC2CC2)CC1
Second: COCC(=O)N1CCC(c2n[nH]c3nccnc23)CC1
The “Percent Effect” value of the first is lower: -30.12% for the first, 142.1% for the second.

Compared with `O=C(Cc1ccsc1)N1CCCC(c2n[nH]c3nccnc23)C1` (stereo not given), `O=C(Cc1ccsc1)N1CCC(c2n[nH]c3nccnc23)CC1` is higher in “Percent Effect” value: -11.37% for the first, 72.86% for the second.

Compared with `O=C(Cc1ccsc1)N1CCCC(c2n[nH]c3ncccc23)C1` (stereo not given), `CN(Cc1cccc(C(N)=O)c1)CC1CCCN1c1cccnn1` (stereo not given) is higher in “Percent Effect” value: 100.9% for the first, 103.6% for the second.

First: O=C(NCCC(O)c1ccco1)c1ccco1 (stereo not given)
Second: CC(=O)N1CC(C)CN(Cc2ccon2)c2ccccc21 (stereo not given)
The “Percent Effect” value of the first is lower: -7.433% for the first, 7.641% for the second.

Going from `CCC(CC)NC(=O)c1cncc(Br)c1` to `Cn1cc(C(=O)Nc2cccc(F)c2)ccc1=O`, the “Percent Effect” value falls from 15.73% to 0.158%.

Compared with `CN1CCC(c2nnc(CN3CCC(O)CC3)n2C)CC1`, `O=C(NCc1nnc2n1CCCCC2)N1CCc2sccc2C1` is higher in “Percent Effect” value: -6.188% for the first, 8.039% for the second.

Going from `CC1CN(C)c2ccccc2CN1C(=O)c1cscn1` (stereo not given) to `CC(=O)N1CC(C)CN(C(=O)c2cscn2)c2ccccc21` (stereo not given), the “Percent Effect” value rises from -10.99% to 95.98%.

Compared with `CC1CN(C(=O)c2cscn2)c2ccccc2S1` (stereo not given), `Cc1ncsc1C(=O)N1CC(C)Sc2ccccc21` (stereo not given) is higher in “Percent Effect” value: -14.12% for the first, 0.6302% for the second.

Going from `CC(=O)N1CC(C)CN(C(=O)c2cccnc2C)c2ccccc21` (stereo not given) to `Cc1nc2ccccc2nc1CN(C)CC1CCCN1c1cccnn1` (stereo not given), the “Percent Effect” value falls from 91.16% to 5.031%.

Going from `CN(C)C(=O)N1CC2(CCN(S(=O)(=O)C3CC3)CC2)c2ccccc21` to `CC(c1ccccc1Cl)N(C(=O)CSCC(N)=O)C1CC1` (stereo not given), the “Percent Effect” value falls from -5.03% to -12.69%.

First: O=C(CCO)N[C@H]1CN(CC2CCC2)C[C@@H]1c1ccccc1
Second: O=C(NCc1nnc2n1CCCC2)N1CCc2ccccc2C1
The “Percent Effect” value of the first is lower: 4.649% for the first, 5.135% for the second.

First: CN(Cc1nc(N)c2ccccc2n1)CC1CCCN1c1cccnn1 (stereo not given)
Second: CN(Cc1ccccn1)CC1CCCN1c1cccnn1 (stereo not given)
The “Percent Effect” value of the first is lower: -0.6342% for the first, 130% for the second.

Compared with `COc1ccc(CN(C)CC2CCCN2c2cccnn2)cc1F` (stereo not given), `CN(Cc1cccnc1)CC1CCCN1c1cccnn1` (stereo not given) is lower in “Percent Effect” value: 12.57% for the first, -2.765% for the second.

First: CCn1ccnc1CN(C)CC1CCCN1c1cccnn1 (stereo not given)
Second: CN(Cc1cnn(C)c1)CC1CCCN1c1cccnn1 (stereo not given)
The “Percent Effect” value of the first is lower: 7.087% for the first, 108.8% for the second.

Compared with `Cc1cnc(CN(C)CC2CCCN2c2cccnn2)cn1` (stereo not given), `Cc1nnc(CN(C)CC2CCCN2c2cccnn2)o1` (stereo not given) is higher in “Percent Effect” value: -5.64% for the first, -3.082% for the second.

Compared with `CN(Cc1ccc(-n2cccn2)cc1)CC1CCCN1c1cccnn1` (stereo not given), `CN(Cc1ccc(-n2ccnc2)cc1)CC1CCCN1c1cccnn1` (stereo not given) is higher in “Percent Effect” value: 115.9% for the first, 126.9% for the second.

Compared with `Cc1noc(C)c1CN(C)CC1CCCN1c1cccnn1` (stereo not given), `CN(CCc1ccncc1)CC1CCCN1c1cccnn1` (stereo not given) is higher in “Percent Effect” value: -0.05919% for the first, 116.4% for the second.

Going from `CN(Cc1cnn(-c2ccccc2)n1)CC1CCCN1c1cccnn1` (stereo not given) to `CN(CC(=O)Nc1ccncc1)CC1CCCN1c1cccnn1` (stereo not given), the “Percent Effect” value falls from 15.2% to 2.636%.

Compared with `O=C1CCCN1C1CCN(S(=O)(=O)CCOc2ccc(F)cc2)CC1`, `CC(C)NC(=O)C1CCN(C(C)C(=O)N2CCc3sccc3C2)CC1` (stereo not given) is lower in “Percent Effect” value: 0.4633% for the first, -8.464% for the second.

Compared with `O=C(NCc1nnc2n1CCCCC2)N1CCc2ccccc2C1`, `O=C(NCc1nnc2n1CCCC2)N1CCc2sccc2C1` is higher in “Percent Effect” value: 97.78% for the first, 127.9% for the second.

First: CC(NCc1nnc2n1CCCC2)C(=O)N1CCc2sccc2C1 (stereo not given)
Second: O=C(NCc1nnc2n1CCC2)N1CCc2sccc2C1
The “Percent Effect” value of the first is higher: 124.2% for the first, 90.24% for the second.

Going from `O=C(NCc1nnc2ccccn12)N1CCc2sccc2C1` to `CC(NCc1nnc2n1CCCC2)c1nc(-c2cccs2)no1` (stereo not given), the “Percent Effect” value rises from -3.483% to -0.8773%.

Going from `O=C(NCc1nnc2n1CCC2)N1CCC2(CCCCC2)CC1` to `O=C(NCc1nnc2n1CCCCC2)N1CCC2(CCCCC2)C1`, the “Percent Effect” value falls from 10.88% to -0.2574%.
